The campaign covered roughly 360,000 compounds. About 1,300 (0.36%) were called active. Cut-off read from the data, not from the text of the source: active = inhibition above about 34% (passing the limit was not always enough); inactive = the rest. The sample as a whole holds a higher share of actives than the screen did.
The compounds below were run against C-X-C chemokine receptor type 6 (Homo sapiens) (UniProt O00574) (assay: blockade of CXCL16-induced CXCR6 beta-arrestin recruitment – cell-based, luminescence, CHO-K1 PathHunter, 1536-well, primary screen (AID 602244;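 note: antagonist mode with CXCL16 agonist at 10 nM final; 0% = 10 nM CXCL16 with DMSO and 100% = unstimulated wells without agonist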)). Conditions: at 20 µM, active compounds read high.
Sequence of C-X-C chemokine receptor type 6 (Homo sapiens) (O00574 whole entry, looked up): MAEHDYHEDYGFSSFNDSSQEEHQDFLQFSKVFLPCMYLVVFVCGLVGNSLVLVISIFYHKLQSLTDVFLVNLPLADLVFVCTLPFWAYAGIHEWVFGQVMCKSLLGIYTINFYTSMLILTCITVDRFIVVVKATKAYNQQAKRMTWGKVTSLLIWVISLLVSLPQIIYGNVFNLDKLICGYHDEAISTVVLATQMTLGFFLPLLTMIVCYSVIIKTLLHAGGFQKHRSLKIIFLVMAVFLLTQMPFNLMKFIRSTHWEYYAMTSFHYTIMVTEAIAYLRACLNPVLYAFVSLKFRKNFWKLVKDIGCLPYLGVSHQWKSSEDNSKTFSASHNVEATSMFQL

inhibition, active:
O=C1Nc2ccc(Br)cc2/C1=N/N=C/C1=C(N2CCOCC2)C(=C\c2ccccc2)/CC1 41.2%, Cc1ccc(/C=N/NC(=O)C2=NNC(c3ccccc3)(c3ccccc3)C2)c(O)c1 49.2%, COc1ccc(NC(=O)/C(Cl)=C(/Cl)S(=O)Cc2ccc(C)cc2)cn1 (stereo not drawn) 94.9%, CCCC1CCC(=NNC(=S)NCCc2ccccc2)CC1 (stereo not drawn) 40%, O=C(Nc1ccccc1)c1nnsc1S(=O)(=O)c1ccc(Cl)cc1 96.4%, Cc1cc(C(=O)NCCCc2ccccc2)no1 48.5%, CCCCNC(=S)N/N=C1\CCCCc2ccccc21 37.6%, CCN(CC)CCn1c(N)c(S(=O)(=O)c2ccccc2)c2nc3ccccc3nc21 45.9%, CC1=C/C(=N\OS(=O)(=O)c2ccccc2)C=CC1=O 62%, O=C1C(Cl)=C(Oc2ccccc2)C(=O)c2ccccc21 104%

inhibition, inactive:
O=C(NCc1ccccc1)C1c2ccccc2OCC(=O)N1CCCN1CCOCC1 (stereo not drawn) 3.7%, Cc1c(NC(=O)C(C)Oc2cccc(Cl)c2)c(=O)n(-c2ccccc2)n1C (stereo not drawn) -5%, Nc1nc(Nc2ccccc2F)nc(NC2CCCCC2)c1[N+](=O)[O-] -0.8%, Cc1cccc(N2C(=O)CC(SC(N)=Nc3ccccc3)C2=O)c1 (stereo not drawn) 2.2%, c1ccc(-n2cccc2)c(N2CCCCC2)c1 -7.4%, Cc1ccc(NC(=O)CCC(=O)N/N=C/c2ccco2)c(C)c1 -4%, CC1CCC(C(C)C)C(=O)/C1=C\c1ccc(NC(=O)CCC(=O)O)cc1 (stereo not drawn) 1%, CC(=O)Nc1cc(-c2ccc(N3CCN(C)CC3)cc2)cn2c(-c3cccc(C(=O)N(C)C)c3)cnc12 -6.6%, O=C(COc1nsnc1N1CCOCC1)Nc1ccccc1Cl -3.6%, O=C1CCC(=O)N1CCC(=O)N(C(=O)NC1CCCCC1)C1CCCCC1 0%, O=C(NN1CCOCC1)c1cccc(F)c1 0.7%, O=C(NCc1ccccc1)C1=C[C@@H](C2CCCCC2)C[C@@H](OCc2ccc(CO)cc2)O1 6.4%, Cc1ccc(S(=O)(=O)CCC(=O)OCC(=O)N(C)Cc2ccccc2)cc1 0.4%, O=C(NCCc1ccccc1)c1ccc(NC2=NC3CS(=O)(=O)CC3S2)cc1 (stereo not drawn) 0%, Cc1cc(/C=C2/SC(=O)N(CC(=O)OC(C)C)C2=O)c(C)n1C 1.9%, O=C(CCS(=O)(=O)c1ccccc1)Nc1nc2c(s1)CCCC2 -0.7%, COc1ccccc1OCCNC(=O)c1cc([N+](=O)[O-])cc([N+](=O)[O-])c1 -9.6%, CC1Cn2c(nnc2-c2cccs2)S1 (stereo not drawn) -1.1%, CN(C)S(=O)(=O)c1ccc(Cl)c(NC(=O)COC(=O)CC(NC(N)=O)c2ccc(Cl)cc2)c1 (stereo not drawn) -0.2%, CCOC(=O)C(=Cc1ccccc1)C(=O)c1ccccc1 24%, C/C(=N/NC(=O)CCc1ccccc1)c1ccco1 -3.6%, Cc1ccc(S(=O)(=O)N2CCOCC2)cc1NC(=O)c1ccncc1 -5.9%, Cc1ccc([C@H]2N[C@]3(CCCN(Cc4ccccc4)C3=O)[C@H]3C(=O)N(Cc4ccccc4)C(=O)[C@@H]23)cc1 3.3%, CC1(C)OC(=O)C2=C(C[C@@H](C3CCCCC3)O[C@@H]2c2ccc(Cl)cc2)O1 8.1%, O=C1c2ccccc2NC(c2ccccc2O)N1NS(=O)(=O)c1ccccc1 (stereo not drawn) -0.7%, O=C(Cc1ccccc1)N1CCN(S(=O)(=O)c2ccc([N+](=O)[O-])cc2)CC1 -15.5%, CC1CN(c2cc(=O)n(-c3cccc(Br)c3)c(=O)[nH]2)CC(C)O1 (stereo not drawn) -4.7%, COc1ccc(S(=O)(=O)N(C)CC(=O)N2CCCC2)cc1Cl -1.8%, CSCCC(NC(=O)COc1ccccc1)C(=O)OCCOc1ccc(Br)cc1 (stereo not drawn) 2.8%, COC(=O)CN1C(=O)[C@H]2[C@@H](/C=C/c3ccccc3)N3C(=O)CN(Cc4ccccc4)C(=O)[C@@]3(Cc3ccccc3)[C@H]2C1=O -9.8%, CC1CCC(NS(=O)(=O)c2ccc3c(c2)CC(=O)N3)CC1 (stereo not drawn) -9.8%, CC(C)c1c(O)nc(SCCOc2ccc(Cl)cc2)[nH]c1=O 7.1%, COc1ccc(C(C)(NC(C)=O)c2nc(-c3ccc(S(C)(=O)=O)cc3)cs2)cc1 (stereo not drawn) 1.5%, Cc1cccc(C(=O)Nc2ccc(Oc3cnccn3)cc2)c1 1.5%, Cc1cccc(NC(=O)C2CCN(S(=O)(=O)c3cccc4cccnc34)CC2)c1 9.3%, CCCCS(=O)c1snnc1C (stereo not drawn) -4.7%, O=S(N1CCCCCC1)C12CC3CC(CC(C3)C1)C2 (stereo not drawn) -6.4%, Cc1ccc(C23CC4CC(CC(C(=O)NCC(=O)O)(C4)C2)C3)cc1 1.5%, O=S(=O)(NCc1ccccc1Br)c1ccccc1Br 4.3%, Cc1ccc(/C=N/NC(=O)C(NC(=O)c2ccccc2)c2n[nH]c(=O)c3ccccc23)cc1 (stereo not drawn) -2.3%, COc1cccc(NC(=O)Cn2c3ccc(F)cc3c3nc4n(c(=O)c32)CCS4)c1 4.8%, COC(=O)c1ccccc1N=NNc1ccc([N+](=O)[O-])cc1 -5.2%, CCc1nn(-c2cc(Oc3cccc4ccccc34)nc(-c3ccccc3)n2)c(N)c1C#N 0.4%, CCN(CC)CCN1C(=O)C2C(C(=O)Nc3ccc(Br)cc3)C3C=CC2(O3)C1C(=O)NC1CCCCC1 (stereo not drawn) 7.8%, Cc1cccc(NC(=O)Cn2cc(C(=O)c3ccco3)c3ccccc32)c1 4.5%, Cc1ccc(CCCOC(=O)C[N+]2(C)CCCCC2)cc1 -4.5%, Cc1ccc(CCNC(=O)C2CCN(S(=O)(=O)N3CCCC3)CC2)cc1 0.7%, Cc1cc(C(=O)OCC(=O)Nc2ccccc2Cl)c(C)o1 -6.7%, Cc1ccc(NC(=O)CCC(=O)c2ccc(Br)cc2)cc1 -2.1%, OCCC1CN(Cc2cccc(OC3CCCC3)c2)CCN1Cc1ccsc1 (stereo not drawn) 4.2%, O=C(COc1cccc2c1CCNC2=O)NC1CCCCC1 -2.3%, CC(C)c1ccc(S(=O)(=O)N2CCC3(CC2)OCCO3)cc1 -0.4%, OCC1OC(n2cnc3c(N4CCCC4)ncnc32)C(O)C1O (stereo not drawn) -4.2%
